The results in this text go back to article PMC7862700, “An all-to-all approach to the identification of sequence-specific readers for epigenetic DNA modifications on cytosine”.

For one experiment, the target named is T1, ERF (Homo sapiens, UniProt P50548 1-548).
T1 sequence: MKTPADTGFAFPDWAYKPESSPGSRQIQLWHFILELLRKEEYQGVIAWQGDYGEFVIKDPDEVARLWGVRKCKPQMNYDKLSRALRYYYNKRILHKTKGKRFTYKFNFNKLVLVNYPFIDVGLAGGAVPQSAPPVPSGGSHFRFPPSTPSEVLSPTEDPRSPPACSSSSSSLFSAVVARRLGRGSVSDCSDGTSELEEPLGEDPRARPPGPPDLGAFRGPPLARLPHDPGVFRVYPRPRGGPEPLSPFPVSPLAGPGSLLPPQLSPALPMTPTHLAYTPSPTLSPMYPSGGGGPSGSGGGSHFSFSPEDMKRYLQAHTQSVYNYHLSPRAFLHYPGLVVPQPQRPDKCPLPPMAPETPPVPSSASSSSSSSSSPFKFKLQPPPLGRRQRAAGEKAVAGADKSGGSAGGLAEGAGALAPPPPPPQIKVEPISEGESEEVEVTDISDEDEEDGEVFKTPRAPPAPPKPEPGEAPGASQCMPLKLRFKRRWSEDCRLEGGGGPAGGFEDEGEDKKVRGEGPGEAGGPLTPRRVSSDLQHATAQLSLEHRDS
The experiment can be described thus: DAPPL (digital affinity profiling via proximity ligation, sequencing); 10 mM Tris-HCl pH 7.5, 50 mM NaCl, 1 mM DTT, 4% glycerol, room temperature, 30 min; GST-TFs on glutathione beads, 16-mer random dsDNA library, 0.1% formaldehyde crosslink after washing; high values mean tight binding. The conditions noted are these: protein: recombinant; tags: N-terminal GST; dsDNA, one strand shown. The method, boiled down: (§1)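 Sequencing on an Illumina NextSeq500 followed washing, crosslinking with 0.1% formaldehyde, proximity ligation (BsaI/T4 ligase, 1 h, 37 °C) and PCR amplification of pools that had been incubated for 30 min at room temperature with 200 nmole of a random double-stranded 16-mer DNA library in Tris/NaCl/DTT/glycerol buffer. Each pool held DNA-barcoded human transcription factors, expressed in yeast as GST fusions and captured on glutathione beads, plus a tag-only sample. Binding signal is a hexamer's read frequency for a factor divided by its frequency in the tag-only sample.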
In the case of CGTCCC, the binding signal is 1.35 fold enrichment (6-mer frequency, TF over GST control).
Same read-out and setting: the figure for CCCTAA is 1.36 fold enrichment (6-mer frequency, TF over GST control); for TTCTTG it is 1.56 fold enrichment (6-mer frequency, TF over GST control); for AACAAG it is 1.19 fold enrichment (6-mer frequency, TF over GST control).
TGCCTT: the binding signal was 1.24 fold enrichment (6-mer frequency, TF over GST control).
Same read-out and setting: the figure for TGCATT is 1.45 fold enrichment (6-mer frequency, TF over GST control); for CCTTTG it is 1.24 fold enrichment (6-mer frequency, TF over GST control); for CTCACC it is 1.33 fold enrichment (6-mer frequency, TF over GST control).
For the sequence AATAGA, the binding signal is 1.19 fold enrichment (6-mer frequency, TF over GST control).
As to GAAACG, the binding signal is 1.27 fold enrichment (6-mer frequency, TF over GST control).
As for TATAAC, the binding signal is 1.18 fold enrichment (6-mer frequency, TF over GST control).
The same measure, in the same setting: the figure for CGTTCA is 1.2 fold enrichment (6-mer frequency, TF over GST control); for TGCTGA it is 1.03 fold enrichment (6-mer frequency, TF over GST control).
On the same count and under the same terms, the figure for ACATGT is 1.15 fold enrichment (6-mer frequency, TF over GST control); for TCCGGG it is 1.38 fold enrichment (6-mer frequency, TF over GST control).
In the case of GGCCTA, the binding signal was 1.19 fold enrichment (6-mer frequency, TF over GST control).
Turning to CGGCAT, the binding signal is 1.09 fold enrichment (6-mer frequency, TF over GST control).
For ATACTA, the binding signal is 1.09 fold enrichment (6-mer frequency, TF over GST control).
With TCCCCG, the binding signal is 1.21 fold enrichment (6-mer frequency, TF over GST control).
Still for that read-out and setting: with CGAATT the figure was 1.28 fold enrichment (6-mer frequency, TF over GST control).
The same measure, in the same setting: the figure for TGCACT is 1.28 fold enrichment (6-mer frequency, TF over GST control); for TGATTC it is 1.07 fold enrichment (6-mer frequency, TF over GST control).
In the case of TGCGCA, the binding signal is 1.11 fold enrichment (6-mer frequency, TF over GST control).
Regarding AAGTGC, the binding signal is 1.22 fold enrichment (6-mer frequency, TF over GST control).
On the same count and under the same terms, with ATTCAG the figure was 1.15 fold enrichment (6-mer frequency, TF over GST control); with TGCCTG, 1.46 fold enrichment (6-mer frequency, TF over GST control).
The same measure, in the same setting: with CACCAC the figure was 1.14 fold enrichment (6-mer frequency, TF over GST control); with TCCACG, 1.03 fold enrichment (6-mer frequency, TF over GST control).
Still for that read-out and setting: the figure for CCTATT is 1.6 fold enrichment (6-mer frequency, TF over GST control); for ACCTGA it is 1.14 fold enrichment (6-mer frequency, TF over GST control).
On to CTTACA, for which the binding signal was 1.34 fold enrichment (6-mer frequency, TF over GST control).
Same read-out and setting: the figure for GAATCC is 1.12 fold enrichment (6-mer frequency, TF over GST control).
Still for that read-out and setting: the figure for ATCACT is 1.16 fold enrichment (6-mer frequency, TF over GST control).
The same measure, in the same setting: the figure for TGGAAA is 1.08 fold enrichment (6-mer frequency, TF over GST control); for CTTACC it is 1.19 fold enrichment (6-mer frequency, TF over GST control); for CCCTGC it is 1.18 fold enrichment (6-mer frequency, TF over GST control).
For TGACAC, the binding signal is 1.3 fold enrichment (6-mer frequency, TF over GST control).
Take AACCAT: the binding signal was 1.07 fold enrichment (6-mer frequency, TF over GST control).
Same read-out and setting: the figure for CATGAT is 1 fold enrichment (6-mer frequency, TF over GST control); for CTAAAA it is 1.2 fold enrichment (6-mer frequency, TF over GST control).

Another experiment concerns the target T2, ETV3L (Homo sapiens, UniProt Q6ZN32 1-361).
T2 sequence: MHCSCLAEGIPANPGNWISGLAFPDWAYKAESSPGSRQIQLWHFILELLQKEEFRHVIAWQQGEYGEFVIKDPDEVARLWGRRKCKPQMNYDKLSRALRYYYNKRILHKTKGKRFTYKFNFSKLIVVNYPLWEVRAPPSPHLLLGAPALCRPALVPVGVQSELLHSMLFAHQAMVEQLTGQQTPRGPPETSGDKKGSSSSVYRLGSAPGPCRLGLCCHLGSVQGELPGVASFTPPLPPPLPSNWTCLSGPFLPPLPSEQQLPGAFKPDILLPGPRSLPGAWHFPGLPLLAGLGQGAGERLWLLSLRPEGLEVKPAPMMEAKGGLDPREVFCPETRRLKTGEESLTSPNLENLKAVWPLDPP
Described as above. The conditions noted are these: protein: recombinant; tags: N-terminal GST; dsDNA, one strand shown. The method, boiled down: as §1
For the sequence CGTCCC, the binding signal is 1.3 fold enrichment (6-mer frequency, TF over GST control).
Same read-out and setting: the figure for CCCTAA is 1.32 fold enrichment (6-mer frequency, TF over GST control); for TTCTTG it is 1.56 fold enrichment (6-mer frequency, TF over GST control).
For the sequence AACAAG, the binding signal was 1.18 fold enrichment (6-mer frequency, TF over GST control).
Same read-out and setting: the figure for TGCCTT is 1.52 fold enrichment (6-mer frequency, TF over GST control); for TGCATT it is 1.39 fold enrichment (6-mer frequency, TF over GST control).
For CCTTTG, the binding signal is 1.32 fold enrichment (6-mer frequency, TF over GST control).
With CTCACC, the binding signal was 1.16 fold enrichment (6-mer frequency, TF over GST control).
The same measure, in the same setting: the figure for AATAGA is 1.16 fold enrichment (6-mer frequency, TF over GST control).
GAAACG: the binding signal was 1.18 fold enrichment (6-mer frequency, TF over GST control).
The same measure, in the same setting: the figure for TATAAC is 1.21 fold enrichment (6-mer frequency, TF over GST control).
On the same count and under the same terms, with CGTTCA the figure was 1.25 fold enrichment (6-mer frequency, TF over GST control).
As to TGCTGA, the binding signal is 1.05 fold enrichment (6-mer frequency, TF over GST control).
For the sequence ACATGT, the binding signal is 1.19 fold enrichment (6-mer frequency, TF over GST control).
Take TCCGGG: the binding signal was 1.4 fold enrichment (6-mer frequency, TF over GST control).
Regarding GGCCTA, the binding signal is 1.15 fold enrichment (6-mer frequency, TF over GST control).
Still for that read-out and setting: the figure for CGGCAT is 1.23 fold enrichment (6-mer frequency, TF over GST control).
On the same count and under the same terms, with ATACTA the figure was 1.2 fold enrichment (6-mer frequency, TF over GST control); with TCCCCG, 1.17 fold enrichment (6-mer frequency, TF over GST control); with CGAATT, 1.28 fold enrichment (6-mer frequency, TF over GST control).
On the same count and under the same terms, with TGCACT the figure was 1.34 fold enrichment (6-mer frequency, TF over GST control); with TGATTC, 1.09 fold enrichment (6-mer frequency, TF over GST control).
As for TGCGCA, the binding signal is 1.11 fold enrichment (6-mer frequency, TF over GST control).
Still for that read-out and setting: with AAGTGC the figure was 1.2 fold enrichment (6-mer frequency, TF over GST control).
The same measure, in the same setting: with ATTCAG the figure was 1.2 fold enrichment (6-mer frequency, TF over GST control).
Same read-out and setting: with TGCCTG the figure was 1.28 fold enrichment (6-mer frequency, TF over GST control); with CACCAC, 1.19 fold enrichment (6-mer frequency, TF over GST control).
On to TCCACG, for which the binding signal was 1.18 fold enrichment (6-mer frequency, TF over GST control).
CCTATT: the binding signal is 1.64 fold enrichment (6-mer frequency, TF over GST control).
Take ACCTGA: the binding signal was 1.04 fold enrichment (6-mer frequency, TF over GST control).
Still for that read-out and setting: the figure for CTTACA is 1.26 fold enrichment (6-mer frequency, TF over GST control); for GAATCC it is 1.11 fold enrichment (6-mer frequency, TF over GST control).
On the same count and under the same terms, the figure for ATCACT is 1.16 fold enrichment (6-mer frequency, TF over GST control).
Same read-out and setting: with TGGAAA the figure was 1.2 fold enrichment (6-mer frequency, TF over GST control).
As to CTTACC, the binding signal is 1.16 fold enrichment (6-mer frequency, TF over GST control).
The same measure, in the same setting: the figure for CCCTGC is 1.18 fold enrichment (6-mer frequency, TF over GST control).
Still for that read-out and setting: the figure for TGACAC is 1.22 fold enrichment (6-mer frequency, TF over GST control).
The same measure, in the same setting: with AACCAT the figure was 1.16 fold enrichment (6-mer frequency, TF over GST control); with CATGAT, 1.13 fold enrichment (6-mer frequency, TF over GST control).
Turning to CTAAAA, the binding signal was 1.2 fold enrichment (6-mer frequency, TF over GST control).

The next experiment deals with T3, ETS2 (Homo sapiens, UniProt P15036 1-469).
T3 sequence: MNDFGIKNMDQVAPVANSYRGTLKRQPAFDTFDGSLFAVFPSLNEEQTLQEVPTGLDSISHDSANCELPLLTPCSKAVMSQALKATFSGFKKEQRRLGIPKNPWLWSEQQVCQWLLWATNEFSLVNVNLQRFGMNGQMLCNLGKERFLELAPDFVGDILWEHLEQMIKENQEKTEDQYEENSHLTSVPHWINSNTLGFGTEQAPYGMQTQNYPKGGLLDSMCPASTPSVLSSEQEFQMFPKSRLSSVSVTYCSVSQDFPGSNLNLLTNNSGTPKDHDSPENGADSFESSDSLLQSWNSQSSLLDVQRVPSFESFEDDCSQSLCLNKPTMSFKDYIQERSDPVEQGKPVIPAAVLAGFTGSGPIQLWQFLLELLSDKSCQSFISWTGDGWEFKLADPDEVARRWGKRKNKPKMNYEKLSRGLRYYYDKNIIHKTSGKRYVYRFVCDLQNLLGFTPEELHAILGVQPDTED
The description is as above. The conditions noted are these: protein: recombinant; tags: N-terminal GST; dsDNA, one strand shown. The method, boiled down:
as §1
For the sequence CGTCCC, the binding signal was 1.38 fold enrichment (6-mer frequency, TF over GST control).
On to CCCTAA, for which the binding signal was 1.15 fold enrichment (6-mer frequency, TF over GST control).
Consider TTCTTG, for which the binding signal was 1.39 fold enrichment (6-mer frequency, TF over GST control).
The same measure, in the same setting: with AACAAG the figure was 1.06 fold enrichment (6-mer frequency, TF over GST control); with TGCCTT, 1.38 fold enrichment (6-mer frequency, TF over GST control); with TGCATT, 1.34 fold enrichment (6-mer frequency, TF over GST control).
With CCTTTG, the binding signal is 1.32 fold enrichment (6-mer frequency, TF over GST control).
Same read-out and setting: the figure for CTCACC is 1.11 fold enrichment (6-mer frequency, TF over GST control).
For AATAGA, the binding signal is 1.1 fold enrichment (6-mer frequency, TF over GST control).
On the same count and under the same terms, the figure for GAAACG is 1.17 fold enrichment (6-mer frequency, TF over GST control).
Turning to TATAAC, the binding signal is 1.25 fold enrichment (6-mer frequency, TF over GST control).
On to CGTTCA, for which the binding signal was 1.12 fold enrichment (6-mer frequency, TF over GST control).
Take TGCTGA: the binding signal is 1.11 fold enrichment (6-mer frequency, TF over GST control).
Turning to ACATGT, the binding signal was 1.15 fold enrichment (6-mer frequency, TF over GST control).
With TCCGGG, the binding signal was 1.67 fold enrichment (6-mer frequency, TF over GST control).
As for GGCCTA, the binding signal was 1.19 fold enrichment (6-mer frequency, TF over GST control).
Still for that read-out and setting: with CGGCAT the figure was 1.17 fold enrichment (6-mer frequency, TF over GST control).
For ATACTA, the binding signal is 1.24 fold enrichment (6-mer frequency, TF over GST control).
Same read-out and setting: the figure for TCCCCG is 1.11 fold enrichment (6-mer frequency, TF over GST control); for CGAATT it is 1.14 fold enrichment (6-mer frequency, TF over GST control).
